# Compound activity as filed in PubChem BioAssay.
# An excerpt weighted towards active compounds, which were near 22% of everything screened.
# CYP2C19 inhib: blocks human cytochrome P450 2C19; P33261; CYP2C19 Supersomes, luciferin-H EGE luminescence, 30 min; inhibition, % at 5 µM; hit rate 21% among 96,000; AID 778;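 active = CYP2C19 inhibition above a set limit at 5 µM in the primary screen, cut at about 50% in these data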;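 also: plate controls were negative control wells for no effect and 2.5 mM tranylcypromine positive control for full effect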
# Target sequence (P33261 whole entry, looked up): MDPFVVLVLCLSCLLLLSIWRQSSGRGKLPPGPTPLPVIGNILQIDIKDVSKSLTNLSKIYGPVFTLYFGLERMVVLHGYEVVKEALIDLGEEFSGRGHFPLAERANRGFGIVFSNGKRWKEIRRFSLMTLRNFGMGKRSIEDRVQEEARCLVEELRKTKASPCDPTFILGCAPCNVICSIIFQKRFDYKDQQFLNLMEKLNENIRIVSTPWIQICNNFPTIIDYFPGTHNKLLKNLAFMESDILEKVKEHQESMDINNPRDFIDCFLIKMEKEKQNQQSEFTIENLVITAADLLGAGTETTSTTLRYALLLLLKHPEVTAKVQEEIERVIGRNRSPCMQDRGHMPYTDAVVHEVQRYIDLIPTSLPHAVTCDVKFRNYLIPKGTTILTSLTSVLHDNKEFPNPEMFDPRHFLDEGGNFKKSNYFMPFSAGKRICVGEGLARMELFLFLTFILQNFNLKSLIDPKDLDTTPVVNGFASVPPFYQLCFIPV
# CYP2C9 act: activators of human CYP2C9. P11712. hit rate 1.4% among 96,000. AID 1024. recombinant CYP2C9, luciferin-H conversion, luminescence; hits give high values; factor 1 = untreated enzyme, 0 = blocked. activation factor at 5 µM;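 active = activation factor of 2 or more for CYP2C9 at a 5 µM dose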;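 also: 0 = sulfaphenazole-blocked wells and 1 = vehicle-only wells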
# CYP2C9 inhib: blocks human cytochrome P450 2C9. P11712. CYP2C9 Supersomes, luciferin-H conversion, luminescence. inhibition, % at 5 µM. hit rate 20% among 96,000;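 active = blocking of liver enzyme CYP2C9 beyond about 50% at 5 µM, limit read from the data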
# Measles CPE: protection of cells from measles virus; Measles virus-infected cells, CPE protection, absorbance; protection (pct of control), % at 4 µM; hit rate 1.5% among 140,000; AID 841; in the data active = protection mostly above about 24%, no sharp cut-off; inactive = mostly below about 26%
# CYP2C19 activ: cytochrome P450 2C19 (human) activation. P33261. recombinant CYP2C19, luciferin-H EGE luminescence; hits give high values; 0 = fully inhibited enzyme, 1 = untreated enzyme. activation factor at 5 µM. 96,000 tested, under 10 active;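 active = activation factor of at least 2 at 5 µM in the primary screen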;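 also: 0 = wells with 2.5 mM tranylcypromine and 1 = vehicle-only wells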
# The depositor's hits bear a star; nt = no result shown.
SMILES,CYP2C19 inhib,CYP2C9 act,CYP2C9 inhib,Measles CPE,CYP2C19 activ
COc1ccc(/C(C)=N/OCC(=O)Nc2nc3ccccc3s2)cc1,nt,nt,nt,5,nt
CCOC(=O)c1cccc(NC(=O)N[C@@H](C)C(=O)OC)c1,13,0.9,6,5,0.9
COc1ccc(C(=O)Nc2ccc(S(=O)(=O)N3CCCCC3)cc2)cc1OC,-9,0.8,16,4,1.1
O=C(/C=C/c1ccccc1Cl)NCCc1ccccc1,48,1.4,-42,5,0.5
CC1=CC(=NOC(=O)c2cccc([N+](=O)[O-])c2)C=C(C)C1=O,-4,1.1,-8,5,1
CCOC(=O)C1=C(C)Nc2ncnn2C1/C=C/c1ccccc1 (centres undefined),57*,0.4,63*,12,0.4
CCOC(=O)CNC(=O)CNC(=O)Cn1ccc2ccccc2c1=O,-6,1.1,-7,5,1.1
COC(=O)C1=C(C)OC(N)=C(C#N)C1c1cccnc1 (centres undefined),4,0.9,8,1,1
Cc1ccc(NC(=O)c2ccc(OC(=O)COc3ccc(Cl)c(C)c3)cc2)cc1,nt,nt,nt,7,nt
O=S(=O)(N/N=C\c1c(F)cccc1Cl)c1ccc(Cl)cc1,81*,0.4,64*,3,0.2
COc1ccc(-c2nnc(SCC(=O)N3CCCC(C)C3)o2)c(OC)c1 (centres undefined),71*,0.8,20,4,0.3
Cc1ccc(C(=O)OCC(=O)N2CCc3ccccc32)cc1,10,1,2,6,0.9
O=S(=O)(Nc1ccc(Cc2ccncc2)cc1)c1cccs1,100*,0,99*,46*,0
O=C(CSc1n[nH]c(-c2ccccc2)n1)Nc1ncc(Br)cc1Br,87*,0.1,88*,0,0.1
C=CCn1c(SCC(=O)NC(=O)NCC(C)C)nnc1C1CCCCC1,55*,1,4,6,0.4
Cc1ccccc1NC(=O)C1CCCN1C(=O)NC1CCCCC1 (centres undefined),-9,1.1,-10,6,1.1
CCOc1cccc(-c2nnc3sc(-c4cc(OC)c(OC)c(OC)c4)nn23)c1,36,0.4,63*,23,0.6
CCOC(=O)c1c(NC(=O)c2nn(CC)cc2Br)c(C#N)cn1-c1ccccc1,75*,1,-2,14,0.2
Cc1ccc(CSc2nnc([C@@H]3CCCN3)o2)cc1,50*,0.9,8,19,0.5
Cc1ccc2nc(NC(=O)CCNS(=O)(=O)c3ccc(Br)s3)sc2c1,50,0.6,44,3,0.5
CCOC(=O)Nc1sc(C(=O)N(CC)CC)c(C)c1C(=O)OCC,50,0.3,69*,2,0.5
O=C(NCc1ccco1)c1csc2c1CCCCC2,43,4.2*,-317,4,0.6
C=CCOc1c(Br)cc(CNc2ccc(NC(=O)CCC)cc2)cc1OCC,54*,0.3,71*,5,0.5
Cc1ccc(S(=O)(=O)NC(C)(C)CSc2nncn2N)cc1,59*,1.1,-10,16,0.4
O=C(Nc1cccc2nsnc12)C1CC(=O)N(c2ccccc2)C1 (centres undefined),82*,0.3,74*,12,0.2
SMILES,CYP2C19 inhib,CYP2C9 act,CYP2C9 inhib,Measles CPE,CYP2C19 activ
O=C(CNC(=O)c1ccc(-c2ccccc2)cc1)OCc1c(F)cccc1Cl,nt,nt,nt,4,nt
O=C(NCc1ccccc1Cl)C1CCCN(S(=O)(=O)c2cnc[nH]2)C1 (centres undefined),96*,0.1,92*,7,0
O=C1CCC(C(=O)O)(c2ccccc2)C1 (centres undefined),-16,1,-4,2,1.2
CCOC(=O)Cc1csc(NC(=S)NC(=O)c2cccc([N+](=O)[O-])c2)n1,nt,nt,nt,9,nt
COc1ccc(-c2cnc(SCC(=O)Nc3ccc4c(c3)OCO4)n2Cc2ccco2)cc1,96*,0,100*,15,0
COc1cc(C(Nc2ccccn2)c2ccc3ccc(C)nc3c2O)cc(OC)c1O (centres undefined),11,0.9,12,41*,0.9
Clc1cccc(Cl)c1-c1nnc2ccc(N3CCOCC3)nn12,52*,0.3,68*,28,0.5
CCOc1ccc(S(=O)(=O)N(C)c2ccc(OCC(=O)N3CCOCC3)cc2)cc1,25,0.3,74*,5,0.7
Fc1cccc(Cl)c1-c1nnc2ccc(N3CCOCC3)nn12,42,0.5,49,5,0.6
COc1ccc(OCCSc2nnc(Cc3cccc4ccccc34)n2N)cc1,nt,nt,nt,8,nt
Fc1ccccc1CSc1ncn[nH]1,nt,nt,nt,12,nt
